Screening results deposited in PubChem BioAssay by Paczesny and Yang Labs, IUPUI and University of Michigan.
The sample as a whole holds a higher share of hits than the screen did.
ST2 inh: inhibitors of human ST2 (IL1RL1) binding to IL-33 | Q01638 | AID 1259354 | actives 2.3% (n = 78,000) | AlphaLISA ST2-Fc/biotin-IL-33 interaction, 1 h | inhibition, % for hits at 17 µM; in the data active means inhibition above about 30%
Target sequence (Q01638 whole entry, looked up): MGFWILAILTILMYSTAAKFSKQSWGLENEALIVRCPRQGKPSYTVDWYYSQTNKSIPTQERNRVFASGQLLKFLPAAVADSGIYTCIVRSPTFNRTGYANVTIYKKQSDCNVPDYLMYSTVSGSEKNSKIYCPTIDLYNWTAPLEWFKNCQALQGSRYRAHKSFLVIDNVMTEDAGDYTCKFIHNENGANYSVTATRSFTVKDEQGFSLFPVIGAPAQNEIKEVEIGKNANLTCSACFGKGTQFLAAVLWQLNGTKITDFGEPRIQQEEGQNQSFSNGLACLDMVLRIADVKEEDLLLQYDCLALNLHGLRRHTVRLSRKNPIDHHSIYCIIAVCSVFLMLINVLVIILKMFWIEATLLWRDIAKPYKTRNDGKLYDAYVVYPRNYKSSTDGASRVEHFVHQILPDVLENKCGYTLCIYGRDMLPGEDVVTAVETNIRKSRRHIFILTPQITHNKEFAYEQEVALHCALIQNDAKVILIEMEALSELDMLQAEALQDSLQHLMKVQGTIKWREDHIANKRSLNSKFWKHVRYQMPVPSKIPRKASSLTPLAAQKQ
* = called active by the depositor; i = inactive; ! = not confirmed by another sample.

SMILES	ST2 inh
CC(C)CNC(=O)C(=O)Nc1cccc(Cl)c1	i
COCCc1noc(CN(C)C(=O)c2oc3cc(C)ccc3c2C)n1	i
C=CCN(CC#Cc1ccccc1)C(=O)CNC	i
Cc1ccc(C2=N/C(=C\c3cccc([N+](=O)[O-])c3)C(=O)O2)cc1[N+](=O)[O-]	i
COc1ccccc1NC(=O)C(C(C)C)N1C(=O)c2ccccc2C1=O (configuration not stated)	i
COc1ccc(Nc2nnc(Cc3cccnc3)c3ccccc23)c(OC)c1	i
COCCNC(=O)C1CCCN(C2CCN(Cc3snnc3C)CC2)C1 (configuration not stated)	i
O=C1OC(Nc2ccc(Cl)cc2Cl)c2ccccc21 (configuration not stated)	i
O=[N+]([O-])c1ccc(N2CCCC2)cc1N1CCOCC1	i
CC1=C(C(=O)Nc2ccc(C)cn2)C(c2cccc(Cl)c2)C2=C(CC(C)(C)CC2=O)N1 (configuration not stated)	i
CCOC(=O)C1(Cc2ccccc2)CCCN(C(=O)C#Cc2ccccc2)C1 (configuration not stated)	42%*
CC1CCN(S(=O)(=O)c2ccc3[nH]c(=O)oc3c2)CC1	i
Oc1ccccc1C=Nc1ccccc1-c1nnc2n1CCCCC2	i
N#C/C(=C\Nc1ccc(F)cc1)c1nc(-c2cc3cc(Br)ccc3oc2=O)cs1	i
COc1ccc(C=C2C(=O)OC3(CCCCC3)OC2=O)cc1O	i
Cc1ccc(-n2c(SCC(=O)N3CCCCCC3)nc3c(c2=O)SCC3)cc1	i
O=C(NC1CCCCC1)C1C2C=CC3(CN(Cc4cccs4)C(=O)C13)O2 (configuration not stated)	i
Cc1ccc(Nc2nc(-c3ccc(F)cc3)cs2)cc1C	i
Cc1[nH]nc(NN)c1Cl	55%*
COCC1(C(=O)NC2CC(=O)Nc3ccccc32)CCC1 (configuration not stated)	i
Cc1ccccc1CC1SC(=Nc2ccccc2)NC1=O (configuration not stated)	i
COc1cc(O)c(CCC(=O)O)cc1C1OC(=O)C(C)(O)C1O (configuration not stated)	i
CC(C)(O)C#Cc1ccc(CN2CCC(N)(C(=O)O)C2)cc1 (configuration not stated)	i
COc1cc(/C=C2/C(=O)N(c3ccc(Cl)c(Cl)c3)N=C2C)cc(OC)c1O	35%*
CC(C)NC(=O)C[C@@H]1O[C@H](CNCc2cccc(Cl)c2)[C@@H](O)[C@H]1O	i
SMILES	ST2 inh
Cc1c(C(=O)NCCCN2CCCC2=O)oc2ccc(S(=O)(=O)N3CC(C)CC(C)C3)cc12 (configuration not stated)	i
CCOc1ccc2sc(C=NC3CCCCC3)c(O)c2c1	41%*
CC(=O)Nc1ccc(CN2C[C@H](O)C[C@H]2c2nc(CS(=O)(=O)c3ccc(F)cc3)no2)cc1	74%*
Cc1oc(-c2ccccc2Cl)cc1C(=O)N(C)Cc1noc(C(C)C)n1	i
Cc1cc2n(n1)C(c1ccc(Cl)cc1)CC(c1ccccc1)=N2 (configuration not stated)	30%*!
CC(C)(C)c1ccc(OCC(O)CN2CCCC2)cc1 (configuration not stated)	i
COC[C@H]1CCCN1[C@@H]1[C@H](O)[C@H](CO)O[C@@H]1CN(Cc1ccc(F)cc1)Cc1ccc(F)cc1	i
CN(C)CCCNc1nc(-c2ccccc2O)nc2ccccc12	i
O=C(CN(C1CCCCC1)S(=O)(=O)c1ccc(Br)cc1)NC1CC1	i
CC(c1ccccn1)N(C)Cc1ccc(C#CC(C)(C)O)s1 (configuration not stated)	i
COc1ccc(CCC2CCCN(S(=O)(=O)N(C)C)C2)cc1 (configuration not stated)	i
CCC(Sc1nc(N)cc(=O)[nH]1)C(=O)Nc1ccc(Cl)cn1 (configuration not stated)	i
Cc1ccc(C(=O)Nc2cc(-c3nc4ncccc4o3)ccc2C)cc1C	i
CCN(CC)CCNC(=O)c1ccc(N=Cc2cc(Cl)cc(Cl)c2O)cc1	i
NC(=O)c1ccc(NC(=O)c2ccccc2)cc1	i
O=C(O)c1ccc(S(=O)(=O)N2CCCC2)cc1	35%*
CC(C)(C)N1C(=O)c2ccc(S(=O)(=O)c3ccc4c(c3)C(=O)N(C(C)(C)C)C4=O)cc2C1=O	30%*
COc1ccc(CC(=O)N2N=C(C)CC2(O)c2cccnc2)cc1 (configuration not stated)	i
N#Cc1c(NC(=O)COc2cccc3ccccc23)sc2c1CCCC2	i
CCC(C)(O)c1nnn(-c2nonc2N)c1C(C)(O)CC (configuration not stated)	i
Cc1c(C(=O)NCCc2ccc(Cl)cc2)oc2ccc(S(=O)(=O)N3CCCC3)cc12	i
CCN(CC)CCNC(=O)C1(O)c2cc(Br)ccc2NC(=O)N1c1ccccc1 (configuration not stated)	31%*!
O=C(O)[C@@H]1[C@H](C(=O)Nc2cccc3cccnc23)[C@@H]2C=C[C@H]1C2	i
O=C1NC(=O)/C(=C\c2ccc(-c3cccc(C(=O)O)c3)o2)S1	i
CCNc1ccc(Cl)cc1[N+](=O)[O-]	31%*
O=C(Cc1ccc(Cl)cc1)Nc1ccc(O)cc1C(=O)O	i
Cc1cc(C)c([N+](=O)[O-])cc1NC(=O)c1cc2c(C)nn(-c3ccccc3)c2s1	i
